Experimental findings from PubChem BioAssay (NCI) are described below.

About 83,000 compounds went through this panel and 20% of them were active in at least one assay; those are over-represented in the sample as a whole.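 Cell lines were cultured in 96-well plates, exposed to a single compound concentration, and assessed for percent growth 48 hours later.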 A number with no mark means an inactive call. Calls of active or inactive are those of the source.

The subject of this test is UACC-62 melanoma. Description: NCI-60 one-dose screen, 48 h (100 = growth as untreated, 0 = no growth, -100 = all killed). To be noted: 10 µM unless noted. How it is done: Growth inhibition of the UACC-62 human tumor cell line is measured as a screen for anti-cancer activity. Cells are grown in 96 well plates and exposed to the test compound for 48 hours. Compounds are tested at a single concentration, which is 10^-5 M for most compounds. The reported endpoint is percent growth (GI% or GIPRCNT), where numbers from 0 - 100% represent growth inhibition, and numbers from -100% - 0 represent cell death. For example, a value of 40 represents 60% growth inhibition. A value of 0 means no net growth occurred over the course of the experiment. A value of -40 indicates 40% of cells at the beginning of the experiment died by the end of the experiment. A value of -100 means all cells are dead at the end of the experiment.
NCI-60 Human Tumor Cell Lines Screen was performed using the standard one-dose NCI protocol, which is described in more detail at https://dtp.cancer.gov/discovery_development/nci-60/default.htm.
Compounds with GIPRCNT values below 10 were considered active. Activity score was based on GIPRCNT using the following formula: […]
Score is 0 for GIPRCNT values of 100 or above, 50 for GIPRCNT values of 0, and 100 for GIPRCNT values of -100.
Consider `Clc1ccc(N2N=C(c3cccc(Nc4ccncc4)c3)CC2c2ccc3c(c2)OCO3)cc1` (stereo not given), for which the growth was 90.8%.
The figure for `C#CCNC(=O)[C@H](Cc1ccccc1)NC(=O)[C@]12CC[C@@H](C(=C)C)[C@@H]1[C@H]1CC[C@@H]3[C@@]4(C)Cc5c([nH]c6ccccc56)C(C)(C)[C@@H]4CC[C@@]3(C)[C@]1(C)CC2` is 93.2%.
The result for `NC(=O)c1ccc[n+](CC(=O)N2CCN(c3cc4c(cc3F)c(=O)c(C(=O)O)cn4C3CC3)CC2)c1` reads 59.2%; that for `CC(=O)OCCCCCNc1ccccc1`, 106%.
The result for `N#Cc1cc(-c2nc3ccccc3s2)c(=O)n(NS(=O)(=O)c2ccc(Cl)cc2)c1N` reads 88.2%; that for `CCN(CCNc1cc(OC)cc2cccnc12)CCc1ccccc1`, 99.8%.
As to `CCN(CC)CCOC(COc1cc(C)cc(C)c1)COc1cc(C)cc(C)c1`, the growth is 46.4%.
The figure for `CCCc1cc2c(cc1Br)OCO2` is 101%.
The figure for `CCCCCN1C=C/C(=C\C(=O)N(C)c2cccc3ccccc23)c2ccccc21` is 87.4%; for `O=c1[nH]c(=O)[nH]c(=S)[nH]1` it is 96.1%; for `C/C(=C(/c1ccccc1)c1ccc(OCC(O)CN2CCOCC2)cc1)c1ccccc1` (stereo not given) it is 97%.
On to `COc1ccc(Cl)cc1NC(=O)c1c(NC(=O)C(F)(F)C(F)(F)F)sc2c1CCCCC2`, for which the growth is 6.99% (active).
Turning to `[O-][n+]1ccccc1CCN(O)CCc1cccc[n+]1[O-]`, the growth was 99%.
For `Clc1ccc(N2N=C(c3cccc(Nc4ccncc4)c3)CC2c2ccc(Br)cc2)cc1` (stereo not given), the growth is 101%.
The result for `C=C(C)[C@@H]1CC[C@]2(C(=O)N3CCN(C)CC3)CC[C@]3(C)[C@H](CC[C@@H]4[C@@]5(C)CCC(=O)C(C)(C)[C@@H]5CC[C@]43C)[C@@H]12` reads 99.5%; that for `C=C1C(=O)O[C@H]2[C@H]1CC/C(CNC(=O)/C=C/c1ccccc1F)=C\CC[C@@]1(C)O[C@@H]21`, -5.46% (active).
The figure for `Cc1nc2sc(C(=O)Nc3ccccc3)c(N)c2cc1C(=O)c1ccc(C(F)(F)F)cc1` is 95.3%; for `CCOC(=O)c1c(C)nc2c(c1N)C(=O)C(=O)N2Cc1ccc(C(F)(F)F)cc1` it is 42.8%; for `CCCCOc1ccc(/C=N/Nc2cc(C)nc3ccc(Cl)cc23)cc1` it is 77.8%.
In the case of `CC(C)(C)CC(C)(C)Nc1c(-c2ccc3c(c2)OCO3)nc2cnccn12`, the growth was 66%.
The result for `C#Cc1cccc(NC(=O)Nc2cccc(N=C=S)c2)c1` reads 89.4% [8.25 µM]; that for `COc1cc(C2NC(c3cc(OC)c(OC)c(OC)c3)C(C#N)(C#N)C2(C#N)C#N)cc(OC)c1OC` (stereo not given), 98.2%; that for `COc1cccc(NC(=O)c2cccc(-c3cc(=O)c4c(OC)c(OC)c(OC)cc4o3)c2)c1`, 62.1%.
The figure for `Fc1ccccc1CSc1ncnc2nc[nH]c12` is 94.2%; for `CS(=O)(=O)c1ccc(-c2cc3c(oc2=O)-c2ccccc2OC3O)cc1` (stereo not given) it is 92.2%.
Take `CC(C)(C#N)N1CCN(c2ccccc2Cl)CC1`: the growth was 112%.
The figure for `CCCCCCCCCCCCC1CCC/C=C\CCC(=O)O1` (stereo not given) is 101%; for `CCCCCCOc1ccc(/C=N/Nc2cc(C)nc3ccc(Br)cc23)cc1` it is 25.8%.
The result for `O=C(Nc1ccc(Cl)cc1)Nc1ccc(Cl)c(Cl)c1` reads 5.98% (active); that for `N/C(=N\N=C\c1cc2ccccc2s1)N/N=C/c1cc2ccccc2s1`, 95.3%.
Turning to `Cc1cccc(C)c1-c1cc(Cc2ccc(Cl)cc2)c(=O)[nH]n1`, the growth is 93.7%.
The figure for `COc1ccc(C2=C(c3ccccc3)c3ccc(OC(C)=O)cc3OC2(C)C)cc1` is 83.5%; for `O=C(N/N=C/c1cccc(O)c1)c1ccccc1Nc1cccc(C(F)(F)F)c1` it is 80.7%.
The result for `N#CSCC1CC(O)(c2ccccc2)C(c2ccccc2)C(c2ccc(F)cc2)O1` (stereo not given) reads 41.2%.
The result for `NC(=O)c1cccc(-c2ccccc2N2CCCCC2)c1` reads 85%.
With `Cn1c(COC(=O)NCCn2ccnc2)nc2c(N3CCOCC3)nc(-c3ccccc3)nc21`, the growth is -93.9% (active).
The figure for `CC1(c2ccccc2)NC(=O)N(CC(=O)Nc2cccc(I)c2)C1=O` (stereo not given) is 74%; for `Cc1ccc(S(=O)(=O)Nc2ccc(Cl)cc2)cc1` it is 77.2%; for `Fc1ccc2nc3c(cc2c1)CSc1nnc(-c2ccc[nH]c2=S)n1N3` it is 91.7%.
As for `COc1cccc2cc(-c3cc4ccccc4[nH]3)/c(=N/C(=S)Nc3ccc(C)cc3)oc12`, the growth was 65.7%.
